# Experimental data: the antibiotic and cytotoxicity screens of Wong et al. (2023)
# The whole screen tested about 39,000 compounds, of which about 3,300 (8.5%) were called active. This excerpt belongs to a sample that is enriched for actives.
# Tested on: HepG2
# Experiment: cytotoxicity call (relative viability < 0.9)
# Conditions: 10 µM
row,SMILES,cytotoxicity call
1,C[C@@H]1CCCCO[C@@H](CN(C)C(=O)Nc2ccc(F)cc2)[C@H](C)CN([C@H](C)CO)C(=O)c2cc(NC(=O)C3CCCCC3)ccc2O1,inactive
2,C[C@@H]1CN([C@@H](C)CO)C(=O)Cc2cc(NC(=O)Cc3ccccc3)ccc2O[C@@H]1CN(C)Cc1ccc(C(F)(F)F)cc1,active
3,COC(=O)[C@]12CCC(C)(C)C[C@H]1[C@H]1C(=O)C=C3[C@@]4(C)C=C(C#N)C(=O)C(C)(C)[C@@H]4CC[C@@]3(C)[C@]1(C)CC2,active
4,C[C@@H]1CN([C@@H](C)CO)C(=O)c2cccc(NC(=O)Nc3ccc4c(c3)OCO4)c2O[C@@H]1CN(C)Cc1ccc(Cl)c(Cl)c1,inactive
5,CCCNC(=O)N[C@@H]1C=C[C@H](CC(=O)N2CCN(C)CC2)O[C@@H]1CO,inactive
6,C[C@H](CO)N1C[C@H](C)[C@H](CN(C)S(C)(=O)=O)Oc2cc(-c3ccc(F)cc3)ccc2S1(=O)=O,inactive
7,c1ccc2[nH]c(-c3ccncc3)nc2c1,inactive
8,COc1cc(-c2coc3cc(OC4OC(CO)C(O)C(O)C4O)c(OC)c(O)c3c2=O)cc(O)c1OC (stereo unspecified),active
9,CCOC(=O)c1c[nH][nH]c1=O,inactive
10,C[C@H](CO)N1C[C@H](C)[C@@H](CN(C)CC2CCCCC2)Oc2ccc(NC(=O)Cc3cn(C)c4ccccc34)cc2C1=O,inactive
11,CCC[C@@H](N[C@H]1CCS(=O)(=O)C1)C(=O)O,inactive
12,CC(C)NC(=O)Nc1cccc2c1O[C@@H](CN(C)C(=O)NC1CCCCC1)[C@@H](C)CN([C@H](C)CO)C2=O,inactive
13,N=C1CCCN1Cc1[nH]c(=O)[nH]c(=O)c1Cl,inactive
14,C[C@H]1CN([C@@H](C)CO)C(=O)c2cc(NS(=O)(=O)c3cn(C)cn3)ccc2O[C@H]1CN(C)S(=O)(=O)c1cn(C)cn1,inactive
15,COc1ccc(NC(=O)Nc2ccc3c(c2)C(=O)N([C@H](C)CO)C[C@@H](C)[C@H](CN(C)Cc2ccc(Cl)c(Cl)c2)O3)cc1,inactive
16,COc1ccc2c3c([nH]c2c1)[C@@H](CO)N(C[C@]13CCN(CC1)C(=O)Nc1ccc(cc1)F)C(=O)c1ccc(cc1)F,inactive
17,CCCNC(=O)N1C[C@H](O)COC[C@H]2O[C@@H](CC(=O)NCCCN3CCOCC3)CC[C@@H]21,inactive
18,C[C@@H]1O[C@@H](O[C@H]2[C@H](O[C@H]3[C@H](O)[C@@H](C(=O)O)O[C@@H](O[C@H]4CC[C@]5(C)[C@H]6CC[C@]78OC[C@@]9(CCC(C)(C)C[C@@H]97)[C@H](O)C[C@@]8(C)[C@]6(C)CC[C@H]5C4(C)C)[C@@H]3OC3O[C@H](CO)[C@@H](O)[C@H](O)[C@H]3O)O[C@H](CO)[C@H](O)[C@@H]2O)[C@H](O)[C@H](O)[C@H]1O (stereo partly specified),active
19,C[C@H](CO)N1C[C@H](C)[C@@H](CN(C)S(=O)(=O)c2cn(C)cn2)Oc2cc(C#Cc3ccc(F)cc3)ccc2S1(=O)=O,inactive

row,SMILES,cytotoxicity call
1,Cc1ccc(S(=O)(=O)Nc2ccc3c(c2)C(=O)N([C@H](C)CO)C[C@H](C)[C@H](CN(C)Cc2ccc4c(c2)OCO4)OCCCC[C@H](C)O3)cc1,active
2,COC1C(O)CC(=O)OC(C)CC=CC=CC(OC2CCC(N(C)C)C(C)O2)C(C)CC(CC=O)C1OC1OC(C)C(OC2CC(C)(O)C(O)C(C)O2)C(N(C)C)C1O (stereo unspecified),active
3,CC(C)[C@@H](CO)N1C(=O)[C@]2(C)[C@H]3C(=O)OCCC/C=C\[C@H]3O[C@]23C=CCN(c2ccc(Cl)cc2)C(=O)[C@@H]13,inactive
4,Cc1ccc(S[C@]2(C(=O)NC(C)C)CC(=O)N(Cc3cc(C(F)(F)F)cc(C(F)(F)F)c3)[C@@H]2c2ccc(CO)cc2)cc1,inactive
5,C[C@H]1CN([C@@H](C)CO)C(=O)c2cc(NS(=O)(=O)c3ccccc3)ccc2O[C@H]1CN(C)Cc1ccc(Cl)c(Cl)c1,inactive
6,C=CCNC1=C2C[C@H](C)C[C@H](OC)[C@@H](O)[C@H](C)/C=C(\C)[C@H](OC(N)=O)[C@H](OC)/C=C/C=C(\C)C(=O)NC(=CC1=O)C2=O,active
7,Cc1ccc(S(=O)(=O)Nc2ccc3c(c2)C(=O)N([C@@H](C)CO)C[C@@H](C)[C@H](CN(C)CC2CCCCC2)OCCCC[C@H](C)O3)cc1,inactive
8,Cc1noc(C)c1NC(=O)Nc1cccc2c1O[C@@H](CN(C)S(=O)(=O)c1cn(C)cn1)[C@@H](C)CN([C@H](C)CO)C2=O,inactive
9,C[C@@H]1CCCCO[C@H](CN(C)S(=O)(=O)c2cn(C)cn2)[C@@H](C)CN([C@H](C)CO)C(=O)c2cc(N(C)C)ccc2O1,inactive
10,NCCCn1c2c(c3ccccc31)CCCC2,active
11,C[C@@H]1CN([C@@H](C)CO)C(=O)c2cc(NC(=O)C3CCCCC3)ccc2O[C@@H](C)CCCCO[C@H]1CN(C)C(=O)C1CCCCC1,inactive
12,C[C@@H]1CN([C@@H](C)CO)C(=O)Cc2cc(NC(=O)CCN3CCOCC3)ccc2O[C@H]1CN(C)C(=O)Nc1ccccc1,inactive
13,CC(=O)N(C)C[C@H]1Oc2ncc(C#C[C@@H](C)O)cc2C(=O)N([C@H](C)CO)C[C@@H]1C,inactive
14,CCCNC(=O)N1C[C@@H](O)COC[C@H]2O[C@@H](CC(=O)N3CCOCC3)CC[C@@H]21,inactive
15,O=c1nc[nH]c2c1ncn2[C@@H]1O[C@H](CO)[C@@H](O)[C@H]1O,inactive
16,COc1ccccc1-c1cccc(-c2nc(C(=O)Nc3nccs3)cc3c2[C@H](CCO)N(C(=O)CC2CC2)C3)c1,inactive
17,C[C@H](CO)N1C[C@H](C)[C@H](CN(C)S(=O)(=O)c2ccc(Cl)cc2)Oc2ccc(NC(=O)Nc3ccc(C(F)(F)F)cc3)cc2CC1=O,active
18,COc1ccc(S(=O)(=O)N[C@@H]2C=C[C@@H](CC(=O)N3CCC(Cc4ccccc4)CC3)O[C@H]2CO)cc1,inactive
19,C[C@H]1CN([C@@H](C)CO)S(=O)(=O)c2ccc(C#Cc3ccncc3)cc2O[C@H]1CN(C)C(=O)C1CCC1,inactive

row,SMILES,cytotoxicity call
1,COc1ccc(NC(=O)Nc2ccc3c(c2)C(=O)N([C@H](C)CO)C[C@@H](C)[C@@H](CN(C)C(=O)Nc2ccc(C(F)(F)F)cc2)O3)cc1,inactive
2,Cc1ccc(S(=O)(=O)Nc2cccc3c2O[C@H](CN(C)Cc2ccc(C(F)(F)F)cc2)[C@@H](C)CN([C@@H](C)CO)C3=O)cc1,inactive
3,C[C@@H]1CN([C@H](C)CO)C(=O)c2cc(NS(C)(=O)=O)ccc2O[C@@H]1CN(C)C(=O)Nc1ccccc1,inactive
4,C[C@@H](O)[C@@H](Nc1ncnc2ccccc12)C(=O)O,inactive
5,C[C@@H]1CN([C@H](C)CO)C(=O)c2cc(NS(=O)(=O)c3ccccc3)ccc2O[C@H]1CN(C)Cc1ccc(-c2ccccc2)cc1,inactive
6,COc1ccc(CN(C)C[C@@H]2Oc3c(NC(=O)c4cnccn4)cccc3C(=O)N([C@@H](C)CO)C[C@H]2C)cc1,inactive
7,O=C(CCCN1CCC(O)(c2ccc(Br)cc2)CC1)c1ccc(F)cc1,active
8,C[C@H]1CCCCO[C@H](CN(C)Cc2ccc3c(c2)OCO3)[C@@H](C)CN([C@@H](C)CO)C(=O)c2cc(NC(=O)Nc3ccc(C(F)(F)F)cc3)ccc2O1,active
9,COC(=O)c1c2oc(c1C(=O)OC)C(=O)N(C)Cc1cn(nn1)C[C@@H](Cc1ccccc1)NC(=O)N[C@H](COC(=O)NCCCCCC(=O)NO)CC2,inactive
10,C[C@@H]1CN([C@H](C)CO)C(=O)Cc2cc(NC(=O)Nc3ccc(C(F)(F)F)cc3)ccc2O[C@@H]1CN(C)Cc1ccccc1,active
11,CC(N)O.Cc1cc(CC(C)CC(C)(C)C)n(O)c(=O)c1 (stereo unspecified),active
12,CC(C)[C@H](NC=O)C(=O)OC[C@H](O)[C@H](O)[C@H](O)[C@H](O)COC(=O)[C@H](NC=O)C(C)C,inactive
13,C[C@H]1CN([C@@H](C)CO)C(=O)c2cc(NC(=O)CCCCCC(=O)Nc3ccccc3N)ccc2O[C@@H]1CN(C)CC1CCCCC1,inactive
14,CC(C)[C@@H](N)C(=O)O,inactive
15,Cc1cccc(S(=O)(=O)N2C[C@@H](O)COC[C@@H]3O[C@@H](CC(=O)NCCCN4CCOCC4)CC[C@H]32)c1,inactive
16,O=C(NCCN1CCOCC1)[C@]1(CCS(=O)(=O)c2ccccc2)N=C(c2ccc(OCCCO)cc2)O[C@@H]1c1ccccc1,inactive
17,COc1ccc(NC(=O)N(C)C[C@H]2OCCCC[C@H](C)Oc3ccc(NS(=O)(=O)c4c(C)noc4C)cc3C(=O)N([C@@H](C)CO)C[C@@H]2C)cc1,inactive
18,Cc1ccc(S(=O)(=O)N(C)C[C@H]2Oc3ccc(NC(=O)Nc4ccc(C(F)(F)F)cc4)cc3C(=O)N([C@H](C)CO)C[C@@H]2C)cc1,inactive
